Source: PubChem BioAssay AID1159580 (chemical genetic matrix, 2015)
Among all 5,500 compounds or so, about 2,000 (36%) were called active. Inconclusive results (about 18%) are left out. Cut-off read from the data, not from the text of the source: active = normalized growth mostly below about 0.91 (no sharp cut-off); inconclusive = no clear call, values can overlap the other calls; inactive = mostly above about 0.92. This is one part of the list.

Assay: chemical genetic growth profiling, strain panel (AID 1159580);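 note: tested at 20 µM; growth read once vehicle control cultures reached saturation at 30 °C; 1 = growth at the plate median or of vehicle wells; lower values mean less growth of the strain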
Settings: S. cerevisiae deletion strains, growth OD

Measured: normalized growth

O=C(Nc1cccc(C(=O)Nc2ccc(S(=O)(=O)O)c3cc(S(=O)(=O)O)cc(S(=O)(=O)O)c23)c1)Nc1cccc(C(=O)Nc2ccc(S(=O)(=O)O)c3cc(S(=O)(=O)O)cc(S(=O)(=O)O)c23)c1
inactive: locus YAL040C, strain CLN3, active compounds read low 1.05 | locus YCL061C, strain MRC1 (second series), active compounds read low 0.981 | locus YDR150W, strain NUM1, active compounds read low 0.976 | locus YDR363W, strain ESC2, active compounds read low 1.02 | locus YER002W, strain NOP16, active compounds read low 0.968 | locus YMR263W, strain SAP30, active compounds read low 0.973 | locus YNL153C, strain GIM3, active compounds read low 0.977 | locus YNL175C, strain NOP13, active compounds read low 0.978 | locus YNL197C, strain WHI3, active compounds read low 0.968 | locus YNL224C, strain SQS1, active compounds read low 0.981 | locus YOR083W, strain WHI5 (second series), active compounds read low 0.97
